# MgrA-DNA mod: S. aureus MgrA-DNA binding modulation; fluorescence polarization; inhibition, % (no concentration beside the values); 0.13% of 84,000 active; AID 602314; in the data active means inhibition above about 30%, passing the limit was not always enough;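 further: 0% = protein plus DNA without compound and 100% = DNA alone without protein; higher means less MgrA bound to DNA so lower polarization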
# An asterisk follows results filed as active. This excerpt belongs to a sample that is enriched for hits.
SMILES,MgrA-DNA mod
O=C(Nc1cccc(C(F)(F)F)c1)c1ccc2nonc2c1,-3
CC(Sc1nnnn1-c1ccccc1)C(=O)O (stereo not given),-3
CC(=O)NN1C(=O)c2cccc3c(N(C)C)ccc(c23)C1=O,61*
COC(=O)c1ccc([C@@H]2Nc3c(C)cccc3[C@@H]3C=CC[C@@H]32)cc1,0
CCOc1ccc(/C=C2/SC(=Nc3ccccc3)NC2=O)c(OCC)c1,-2
O=C(O)CC(c1ccsc1)n1cccc1 (stereo not given),0
CN1C(=O)/C(=C\c2ccc(-c3ccccc3C(=O)O)o2)C(=O)N(c2ccccc2)C1=S,62*
CC1=NN(c2ccc(Cl)c(C(=O)O)c2)C(=O)/C1=C\c1ccc(-c2ccccc2C(=O)O)o1,3
Cc1ccccc1NC(=O)Nc1ccc(CN2CCCCC2)cc1,1
Cc1nc2ccccn2c1-c1ccnn1C(=O)c1ccc(Cl)cc1,1
CC(C)(C(=O)Nc1cccc(Cl)c1)S(=O)(=O)c1ccc(C(F)(F)F)cn1,-1
CCc1ccc(-c2nn(-c3ccccc3)cc2/C=C2\SC(=S)NC2=O)cc1,1
COc1cc(/C=C2\N=C(SC)SC2=O)cc(OC)c1OC(C)=O,2
NC(=O)CC(c1ccccc1)c1ccc2c(c1)OCO2 (stereo not given),-5
CCC(=O)NC(=S)Nc1ccc2oc(-c3ccccc3Cl)nc2c1,1
CCOC(=O)C1=C(C)N=c2s/c(=C\c3ccc(N4CCCCC4)o3)c(=O)n2C1c1ccc(OC)cc1OC (stereo not given),1
O=C(O)c1cccc(-c2ccc(/C=c3/sc4nc5ccccc5n4c3=O)o2)c1,44*
CN(Cc1ccccc1)Cc1ccccc1O,0
c1coc(-c2nc3ccccc3nc2-c2ccco2)c1,22
Cc1ccnc(NC(=O)Nc2ccccc2)c1,3
O=C(COCc1cc(-c2ccc(F)cc2)on1)NCc1cccs1,0
CC1=NN(c2cccc(C(=O)O)c2)C(=O)/C1=C\c1ccc(-c2cc([N+](=O)[O-])ccc2C)o1,2
Cc1ccc(Oc2ccc(C)cc2)cc1,1
COc1ccc(-c2ccc(/C=c3\sc4nc5ccccc5n4c3=O)o2)c([N+](=O)[O-])c1,0
O=C(c1ccco1)N1CCCN(C(=O)c2ccco2)CC1,1
COc1ccc(N(C)C(=S)Nc2ccc3nc(-c4ccco4)c(-c4ccco4)nc3c2)cc1,60*
CC(=O)Nc1ccc(NC(C)=O)c(C(F)(F)F)c1,1

# Assay outcomes (PubChem)
